High-throughput results (PubChem)
HCMV inh: blocks human cytomegalovirus replication; HFF cells, HCMV-luciferase reporter, 72 h; hits give low values; activity change, negative = inhibition, % at 57.5 µM; 410,000 tested, 4.5% active; AID 1259415; in the data active = activity change below about -60%; inconclusive = no clear call, values can overlap the other calls; inactive = above about -39%
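After 16 h attachment at 37C, HFF cells received test compound and HCMV-luciferase (1 PFU/cell); reporter luminescence read 72 h later, data normalized against buffer-only and known inhibitor Salinomycin.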
Vaccinia mCherry: inhibitors of vaccinia virus infection (mCherry reporter signal) | Potency, µM (top dose mostly 36.5 µM), without a hit: top-dose activity change, negative = inhibition, actives largely listed as inhibitors | Vaccinia virus mCherry reporter infection, fluorescence | 310,000 tested, 0.63% active; calls by dose curve; tested in A549 cells; also: potency is read from the fitted curve at half-maximal effect; nearly all actives have a fitted effect of over 35% in size
FMDV antiviral: blocks foot and mouth disease virus; FMDV antiviral cell-based qHTS; 410,000 tested, 1.2% active; Potency, µM (highest dose often 57.9 µM), inactives show at the top dose activity change, negative = inhibition, usual class: inhibitors; calls by dose curve; tested in HEK293T cells; also: read-out not given here; potency is read from the fitted curve at half-maximal effect; nearly all actives have a fitted effect of over 45% in size
HCV inh: inhibitors of hepatitis C virus infection | 340,000 tested, 3.4% active | AID 651820 | Potency, µM (doses to about 41.8 µM), inactives show top-dose activity change, negative = inhibition, actives largely listed as inhibitors | Huh7.5.1 HCVcc-Cre infection, luciferase reporter, 44 h; active = well fitted inhibition curve with a large enough effect; inconclusive = small, poorly fitted or top-dose-only effect, or another doubt; inactive = no such curve, though single readings can be large or run the other way; also: potency is read from the fitted curve at half-maximal effect
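HCVcc-Cre virus at an moi near 0.5 was added right after compound to cells cultured 4 h from seeding (1,000 cells/well). Luciferase activity was determined 44 h later, 15 min after substrate addition at RT.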
Vaccinia Venus: vaccinia inhibition (Venus reporter). Potency, µM (titrated, usually from 36.5 µM), inactives show top-dose activity change, negative = inhibition, usual class: inhibitors. Vaccinia virus Venus reporter expression, fluorescence. 330,000 tested, 0.46% active; calls by dose curve; tested in A549 cells; also: potency is read from the fitted curve at half-maximal effect; nearly all actives have a fitted effect of over 30% in size
* marks the source's active call; other numbers are inactive results; i = inactive; ? = inconclusive; . = not tested or not shown; ! = not active in a repeat; [ ] = another dose, or the depositor's remark. Compounds with a hit are over-represented: about 7.3% of the library has one in this group of screens. % is scaled to controls: 0 for no effect and ±100 for the full control effect.

SMILES | HCMV inh | Vaccinia mCherry | FMDV antiviral | HCV inh | Vaccinia Venus
Oc1cccc(Nc2nccc3[nH]c(-c4cccc(OC(F)(F)F)c4)nc23)c1 | -14 | . | . | . | .
O=c1c2ccccc2nc(/C=C\c2cccc(Br)c2)n1-c1ccc(O)cc1 | -92* | -22% | -5% | . | -15%
CCOC(=O)Cc1c(C)c2ccc(N(CC)CC)cc2oc1=O | 16 | i | -2% | 10µM* | -23%
O=C(Nc1cccc(F)c1)N1CC2(CCN(C(=O)c3ccco3)CC2)C1 | . | . | 8% | . | .
CCN(CC)P(=O)(Nc1ccc(C)cc1Br)c1ccc(N(C)C)cc1NC(=O)c1ccco1 (centres undefined) | -78* | -13% | -29% | ? | -2%
O=C(CNC(=O)c1ccccc1)OC(C(=O)O)c1ccc(F)cc1 (centres undefined) | 9 | -14% | -21% | . | -10%
CCOc1ccc(CCn2c(-c3ccco3)nc3ccccc3c2=O)cc1OCC | -76* | . | ? | 7.1µM* | .
CN(CCC#N)Cc1cc(=O)oc2ccc3ccccc3c12 | -62* | i | -24% | -30% | 0%
O=C(O)CCCC(=O)OCCCc1cc2ccccc2c(=O)o1 | -3 | . | . | . | .
Cc1ccc2nc3c(c(Nc4ccc5c(c4)OCCO5)c2c1)CCC3 | -66* | ? | -44% | ? | ?
CCOc1ccc(NC(=S)N=Nc2c(O)[nH]c3ccccc23)cc1 | -11 | -20% | -21% | 13µM* | -16%
COc1cc(/C=C(\C#N)C(=O)NC2CCCCC2C)ccc1OS(=O)(=O)c1ccc(C)cc1 (centres undefined) | -35 | -10% | 25µM* | -24% | 0%
O=C(NC1CCN(Cc2ccc3ccccc3c2)CC1)c1ccccc1 | 29 | -10% | -8% | ? | -14%
COCc1cccc(-c2csc(C(C)(NC(C)=O)c3ccccc3)n2)c1 (centres undefined) | -1 | ? | -4% | . | ?
COc1ccc(OCc2cc(C(=O)N(C)C(C)c3ccon3)no2)c(Cl)c1 (centres undefined) | -93* | -3% | 32% | -14% | -19%
COc1cc(NC(=O)c2ccco2)c(C(=O)O)cc1OC | -1 | . | -11% | 4% | .
O=C(O)c1ccc(Nc2nc3c(s2)CCCC3)cc1 | ? | . | 10µM* | 9% | .
Cc1ccc2c(Sc3ccc(Cl)cc3)c(C(=O)N3CCCCC3)[nH]c2c1 | 9 | -16% | 0% | . | -4%
CC(C)Cn1c(N)c(C(=O)COC(=O)c2ccccc2Cl)c(=O)n(C)c1=O | -17 | 0% | ? | ? | -18%
CCOc1ccccc1CNC(=O)c1cccn1-c1nnc(N2CCCC2)s1 | 0 | -9% | 24% | . | -16%
COc1cc(=O)n2c(c1C(=O)NC(C)c1ccco1)CCN(C(=O)c1ccccc1SC)CC2 (centres undefined) | . | i | 23% | . | 0%
CC(=O)c1ccc(N2CCN(S(=O)(=O)c3ccc(-c4cnc(C5CC5)o4)cc3)CC2)cc1 | -11 | ? | 32µM*! | 7% | ?
Cc1cc(C(=O)COC(=O)c2n[nH]c3ccccc23)c(C)n1C | 115 | . | -39% | -8% | .
O=[N+]([O-])c1ccc(CSCc2ccc([N+](=O)[O-])cc2)cc1 | 24 | -19% | -15% | 31% | -9%
COc1ccc(S(=O)(=O)c2c(Nc3ccccc3F)sc(C(=O)c3cccc(OC)c3)c2N)cc1 | -36 | -17% | 36% | . | -29%
COc1ccc(N=c2nc(-c3ccc(C)cc3)n(-c3ccccc3)s2)cc1 | . | -29% | . | . | ?
CN(C)CCCN(Cc1ccccc1)C(=S)Nc1cccc(C(F)(F)F)c1 | -38 | -7% | -15% | 11µM* | -15%
OCCN1CCN(Cc2ccc3c(c2)CN(Cc2cnc(-c4ccccc4)s2)CCO3)CC1 | . | -11% | -11% | . | -5%
COc1ccc(C(=O)NNc2ncnc3c2cnn3-c2cccc(Cl)c2)cc1OC | -86* | ? | 0% | . | ?
CCn1nc(C)cc1-c1nnc(Sc2ncc([N+](=O)[O-])s2)n1C | -96* | . | 28µM* | 3.5µM* | .
